For assay [1], the target named is Aldehyde dehydrogenase, mitochondrial (Homo sapiens) (UniProt P05091). As to the kind of experiment: qHTS for Inhibitors of the Aldehyde Dehydrogenase Family (ALDH2) Primary screen (AID 2061308).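 Further: plate controls were vehicle for no effect and reference inhibitor for full effect; nearly all actives have a fitted effect of over 55% in size.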
Assay [2] deals with Retinaldehyde dehydrogenase 3 (Homo sapiens) (UniProt P47895). As to the kind of experiment: qHTS for Inhibitors of the Aldehyde Dehydrogenase Family (ALDH1A3) Primary screen (AID 2061315).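 Further: plate controls were DMSO vehicle for no effect and reference inhibitor for full effect.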

Inconclusive results are not listed. Unmarked numbers belong to inactive results. Activity calls are given as the source filed them. The call rests on the fitted dose curve; in most records, active means well fitted curve in the direction sought with a large enough effect; inconclusive means small, poorly fitted or top-dose-only effect, or another doubt; inactive means no such curve, though single readings can be large; an effect the other way counts as inactive or inconclusive.

For `CC1(C)CC[C@]2(C(=O)O[C@@H]3O[C@H](CO[C@@H]4O[C@H](CO[C@@H]5O[C@H](CO)[C@H](O)[C@H](O)[C@H]5O)[C@@H](O)[C@H](O)[C@H]4O)[C@@H](O)[C@H](O[C@@H]4O[C@H](CO)[C@@H](O)[C@H](O)[C@H]4O)[C@H]3O)[C@H](O)C[C@]3(C)C(=CCC4[C@@]5(C)CC[C@H](O[C@@H]6OC[C@@H](O)[C@H](O)[C@H]6O)[C@@](C)(C(=O)O)C5CC[C@]43C)[C@@H]2C1` (stereo partly drawn), the activity change, negative = inhibition in assay [1] is 13.7% [at 11.2 µM]; in assay [2], 11.1% [at 11.2 µM].
For the molecule `C=CC1C(OC2OC(CO)C(O)C(O)C2O)OC=C2C(=O)N3C(C(=O)O)Cc4c([nH]c5ccccc45)C3CC21` (stereo not drawn), the Potency entry in assay [1] and in assay [2] was “inactive” in each case.
On to `Cc1ccc(S(=O)(=O)N2CCN(S(=O)(=O)c3ccc4c(c3)OCCO4)CC2)cc1`, for which the Potency result in assay [1] and in assay [2] was “inactive” throughout.
As to `Cc1ccnc(NC(=S)Nc2cccc([S+](=O)([O-])Nc3ccccc3F)c2)c1`, the Potency result in assay [1] and in assay [2] was “inactive” in each case.
For `CC(C)CN1CC2=C(C1=O)C(c1ccccc1Cl)N=C(Nc1nc3ccccc3o1)N2` (stereo not drawn), the Potency entry in assay [1] and in assay [2] was “inactive” throughout.
For the molecule `CCC(OC(=O)c1ccc(S(C)(=O)=O)c([N+](=O)[O-])c1)C(=O)NC1C2CC3CC(C2)CC1C3` (stereo not drawn), the Potency result in assay [1] and in assay [2] was “inactive” throughout.
For the molecule `O=S(=O)(Nc1nccs1)c1ccc(NCc2cccc(Cl)c2Cl)cc1`, the Potency result in assay [1] and in assay [2] was “inactive” throughout.
As to `Cn1c2cc(Br)sc2c2cnn(Cc3c(F)cccc3F)c(=O)c21`, the Potency entry in assay [1] and in assay [2] was “inactive” throughout.
As for `Cn1cnc(S(=O)(=O)Nc2cnccc2C(=O)Nc2nc(-c3ccccc3)cs2)c1`, the Potency entry in assay [1] and in assay [2] was “inactive” in each case.
Regarding `CCC(=O)NC(c1cccs1)c1cc(Cl)c2cccnc2c1O` (stereo not drawn), the Potency result in assay [1] and in assay [2] was “inactive” throughout.
In the case of `COc1ccc(C2=Nn3c(nnc3-c3cccc(OC)c3OC)SC2)cc1OC`, the Potency result in assay [1] and in assay [2] was “inactive” throughout.
In the case of `CN(C)CCCNC(=O)c1ccc(-c2cnc3c(O)ccc(C(=O)O)c3c2)cc1`, the Potency result in assay [1] and in assay [2] was “inactive” in each case.
On to `O=S(=O)(Nc1nc(-c2ccccc2C(F)(F)F)nc2ccccc12)c1ccc(Br)cc1`, for which the Potency entry in assay [1] and in assay [2] was “inactive” in each case.
On to `COc1ccc(C(=O)OCC#CCSc2nnc(-c3cccc4ccccc34)o2)cc1`, for which the Potency entry in assay [1] and in assay [2] was “inactive” throughout.
On to `CC(C)(C)c1ccccc1Nc1nc(C#N)nc(NC2CCCC2)n1`, for which the Potency result in assay [1] and in assay [2] was “inactive” throughout.
On to `COc1cccc(N2C(=O)c3ccccc3C2=O)n1`, for which the Potency result in assay [1] and in assay [2] was “inactive” throughout.
`COc1cccc(C2c3c(ncn(-c4ccc(C#N)cc4)c3=N)Oc3ccc4ccccc4c32)c1` (stereo not drawn): the Potency entry in assay [1] and in assay [2] was “inactive” each time.
Take `Cc1cc(Nc2c(Nc3nnc(-c4ccncc4)s3)c(=O)c2=O)ccc1Cl`: the Potency entry in assay [1] and in assay [2] was “inactive” each time.
For `CC(Cc1cnccn1)Nc1cnc2c(O)ccc(C(=O)O)c2c1` (stereo not drawn), the Potency result in assay [1] and in assay [2] was “inactive” each time.

Source of the values: PubChem BioAssay (NCATS).
